87 compounds from article PMC4336329 (PLoS ONE, 2015) can be followed below.

Out of some 310,000 compounds screened, about 14,000 (4.5%) showed an effect of 50% or more. The effect is printed as a negative number. Only a selection was taken, and strong results are over-represented in it overall.
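Further: peak tail current of the secondary pulse compared with the same well before compound.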

The assay deals with human ether-à-go-go-related gene (hERG) potassium channel (human, UniProt Q12809). Briefly: primary screen, population patch clamp on CHO cells stably expressing hERG; higher = less effect of the substance.
Chain of human ether-à-go-go-related gene (hERG) potassium channel (Q12809 whole entry, looked up): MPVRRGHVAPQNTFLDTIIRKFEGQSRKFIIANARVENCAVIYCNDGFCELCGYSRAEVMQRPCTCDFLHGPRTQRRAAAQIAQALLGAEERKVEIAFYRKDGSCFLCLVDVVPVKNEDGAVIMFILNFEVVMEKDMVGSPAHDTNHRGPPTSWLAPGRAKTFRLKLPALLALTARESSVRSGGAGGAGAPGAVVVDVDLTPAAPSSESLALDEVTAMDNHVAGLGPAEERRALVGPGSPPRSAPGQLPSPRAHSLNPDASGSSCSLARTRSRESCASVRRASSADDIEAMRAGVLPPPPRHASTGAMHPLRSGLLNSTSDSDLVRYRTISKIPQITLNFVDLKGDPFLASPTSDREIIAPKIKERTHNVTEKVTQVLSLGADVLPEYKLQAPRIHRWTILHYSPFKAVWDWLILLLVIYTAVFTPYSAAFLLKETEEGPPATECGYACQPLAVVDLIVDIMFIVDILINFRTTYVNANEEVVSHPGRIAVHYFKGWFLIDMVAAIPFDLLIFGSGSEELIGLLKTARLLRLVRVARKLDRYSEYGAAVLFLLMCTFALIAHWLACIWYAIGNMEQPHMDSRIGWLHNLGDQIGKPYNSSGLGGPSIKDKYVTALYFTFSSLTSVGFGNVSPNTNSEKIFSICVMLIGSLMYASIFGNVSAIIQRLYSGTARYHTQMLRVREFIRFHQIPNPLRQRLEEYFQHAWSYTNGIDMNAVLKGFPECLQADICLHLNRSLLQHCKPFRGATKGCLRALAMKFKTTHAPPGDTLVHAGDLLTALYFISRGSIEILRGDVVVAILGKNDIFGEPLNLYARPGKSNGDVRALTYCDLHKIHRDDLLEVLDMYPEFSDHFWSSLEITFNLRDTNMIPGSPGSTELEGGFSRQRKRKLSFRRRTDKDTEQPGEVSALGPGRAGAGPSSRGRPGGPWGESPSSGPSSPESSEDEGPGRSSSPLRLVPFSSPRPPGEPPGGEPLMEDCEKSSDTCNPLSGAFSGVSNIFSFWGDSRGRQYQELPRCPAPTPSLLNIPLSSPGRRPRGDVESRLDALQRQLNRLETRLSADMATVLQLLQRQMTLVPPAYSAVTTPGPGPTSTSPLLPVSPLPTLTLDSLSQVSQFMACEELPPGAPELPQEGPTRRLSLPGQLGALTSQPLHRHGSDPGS
In the case of `Cc1nnn(-c2nonc2N)c1C(=O)N/N=C/c1cccc2ccccc12`, the “hERG current change (%, negative = inhibition) at 10uM” value was -7.26%.
As to `COc1ccc(N(CC(=O)NCCSCc2ccco2)S(=O)(=O)c2ccc(C)cc2)cc1`, the “hERG current change (%, negative = inhibition) at 10uM” value was determined as -17.9%.
As to `O=Cc1cn(CCOc2ccccc2)c2ccccc12`, the “hERG current change (%, negative = inhibition) at 10uM” value stood at 4.98%.
The figure for `COc1ccc(-n2c(=S)[nH]c3ncccc3c2=O)cc1` is 7.98%; for `CC(=O)n1cc([C@@H]2C=C(C(=O)NCc3ccccc3)O[C@H](OCc3ccc(CO)cc3)C2)c2ccccc21` it is -26.6%.
The value for `COc1ccc(OCc2nc3c4c(ncn3n2)-c2ccccc2CC42CCCC2)cc1` was 6.66%; that for `CCOC(=O)c1c(C)n(C)c2c(C)cc(O)c(OC(=O)CC)c12` was 7.65%; that for `CCOC(=O)N1CCC(NC(=O)CSCc2nc(-c3ccc(OC)c(OC)c3)oc2C)CC1` was -2.5%.
The figure for `Cc1cccc(C(=O)NNC(=O)c2ccccc2-n2cccc2)c1` is 11.7%; for `CN(C)CCN(C(=O)c1ccc2ccccc2c1)c1nc2c(F)cccc2s1.Cl` it is -10.2%.
As for `O=C(CSc1nnc(COc2ccccc2)n1-c1ccccc1)c1ccccc1`, the “hERG current change (%, negative = inhibition) at 10uM” value is on record as 11.2%.
Consider `CCOC(=O)Nc1ccc2c(c1)N(C(=O)CN(C)C)c1ccccc1CC2.Cl`, for which the “hERG current change (%, negative = inhibition) at 10uM” value is recorded as -7.94%.
The figure for `CN1CCN(C(=O)/C=C/c2ccc(Cl)cc2)CC1` is -44.8%; for `Clc1cccc(CNCCc2ccc3c(c2)OCO3)c1.O=C(O)C(=O)O` it is -24%.
Consider `O=S(=O)(c1ccccc1)N1CCN(Cc2ccc(Cl)cc2)CC1`, for which the “hERG current change (%, negative = inhibition) at 10uM” value was -22.7%.
The value for `O=C(C1=C[C@H](c2ccc(C(F)(F)F)cc2)C[C@H](OCc2ccc(CO)cc2)O1)N1CCN(Cc2ccccc2)CC1` was -15.2%; that for `Cc1ccc(NS(=O)(=O)c2ccc(C(=O)N3CCCCCC3)cc2)cc1` was -8.38%; that for `CC(=O)Nc1cccc(C(=O)OCCCOc2ccc(F)cc2)c1` was 18.8%.
The figure for `CC1CCN(CCCCOc2cccc(C(C)C)c2)CC1.O=C(O)C(=O)O` is -71.7%.
As for `Cc1ccccc1OCCCC(=O)Nc1ccc2c(c1)OCO2`, the “hERG current change (%, negative = inhibition) at 10uM” value is 5.46%.
The value for `CC(C)(C)C(=O)Nc1ccc2c(c1)OCCOCCOc1cc(NC(=O)C(C)(C)C)ccc1OCCOCCO2` was -65.5%; that for `COc1ccc(/C=C(\NC(=O)c2ccc([N+](=O)[O-])cc2)C(=O)NCCN2CCOCC2)cc1` was -70.7%.
The figure for `NC(=O)CSc1nnc(-c2cccs2)n1Cc1ccco1` is -13.9%.
The figure for `Cc1oc2cc3oc(=O)c(CCC(=O)N4C[C@H]5C[C@@H](C4)c4cccc(=O)n4C5)c(C)c3cc2c1C` is -54%; for `CCN1CCN(c2nc3ccccc3nc2NS(=O)(=O)c2ccc(NC(C)=O)cc2)CC1` it is 5.21%.
For `CCCC(=O)Nc1ccc2nc(SCC(=O)N3CCCC3)sc2c1`, the “hERG current change (%, negative = inhibition) at 10uM” value came to 2.52%.
The figure for `CN(C)C(=O)c1cc(C(=O)c2ccccc2Cl)c[nH]1` is 11.8%.
For the compound `Cc1cccc(S(=O)(=O)NCCC(=O)OC(C)C(=O)NC(=O)NC2CCCCC2)c1` (stereo not drawn), the “hERG current change (%, negative = inhibition) at 10uM” value is reported as -20.8%.
The value for `COc1cc(OC)cc(C(=O)NCC2CCCN(Cc3cccc(C(C)=O)c3)C2)c1` (stereo not drawn) was -25.3%; that for `Cl.Fc1ccc(C(OCCN2CCCC2)c2ccc(F)cc2)cc1` was -71.3%.
As to `CCCCn1c(=N)n(CC(O)COc2ccccc2)c2ccccc21` (stereo not drawn), the “hERG current change (%, negative = inhibition) at 10uM” value is reported as -73.1%.
The value for `COc1cc(C(CCN2CCCCC2)c2c(OC)cc(OC)c3c(-c4ccccc4)cc(=O)oc23)cc(OC)c1OC` (stereo not drawn) was -67%; that for `Cc1ccc(CNC(=O)C2CCN(S(=O)(=O)N3CCCC3)CC2)cc1` was 0.472%.
With `O=C(c1ccc2nc[nH]c2c1)N1CCN(S(=O)(=O)c2cccc(F)c2)CC1`, the “hERG current change (%, negative = inhibition) at 10uM” value is recorded as 12%.
The figure for `O=C(/C=C/c1ccccc1[N+](=O)[O-])N1CCN(c2ccccc2F)CC1` is -13.8%.
The figure for `COc1ccc2oc(C(=O)N(C)CCOc3ccccc3)c(C)c2c1` is -28.9%; for `CN1CCN(Cc2cc(=O)oc3cc4c(cc23)CCC4)CC1` it is -8.2%; for `O=C(O)c1cc(=O)c2ccccc2[nH]1` it is 8.86%.
The figure for `O=C(N/N=C/C=C/c1ccccc1)c1cnccn1` is 6.57%; for `C/C(=N\NC(=O)c1nn(C)c(C)c1Br)c1cccc(NC(=O)c2ccoc2C)c1` it is -23.2%; for `CCc1ccccc1NC(=S)N(Cc1cccnc1)Cc1ccco1` it is -18.8%.
Regarding `CC[N+]12CCC(CC1)C(C(O)(c1ccccc1)c1ccccc1)C2.[Br-]` (stereo not drawn), the “hERG current change (%, negative = inhibition) at 10uM” value was -5.24%.
The value for `CCOc1ccc(/C(O)=C2/C(=O)C(=O)N(c3ncccn3)C2c2ccccc2)cc1` (stereo not drawn) was -4.75%; that for `CN1CCN(CC(=O)Nc2cc(S(=O)(=O)N3CCOCC3)ccc2Cl)CC1` was 4.13%.
The value for `COc1ccc(S(=O)(=O)N2CCCCCC2)cc1NC(=O)c1ccccc1` was 10.5%; that for `O=C(CN1C2CCCC1CC(NC(=O)c1ccco1)C2)Nc1ccccc1` (stereo not drawn) was -45.2%; that for `Cc1ccccc1CC(=O)Nc1ccc2c(C)cc(=O)oc2c1` was -15.3%.
Take `Cc1ccccc1N1CCN(C2CCCN(C(=O)CCC(F)(F)F)C2)CC1` (stereo not drawn): the “hERG current change (%, negative = inhibition) at 10uM” value amounted to -47.3%.
The figure for `Cc1cccc(OCCC(=O)Nc2cc(S(=O)(=O)N3CCCCC3)ccc2N2CCOCC2)c1` is 6.71%; for `COCc1cc(=O)[nH]c(Nc2nc3ccc(C)cc3o2)n1` it is -10.3%; for `O=C(COc1ccccc1Cl)NCCNC(=O)c1cccnc1` it is -3.71%.
The value for `Cc1ccccc1N1CC(C(=O)Nc2ccc(S(=O)(=O)N3CCCC3)cc2)CC1=O` (stereo not drawn) was 3.59%; that for `COc1ccccc1NC(=O)C(C)Sc1nc2ccccc2c(=O)n1CC1CCCO1` (stereo not drawn) was -37.2%.
The value for `O=C(CSc1nc2ccccc2c(=O)n1CCCN1CCOCC1)NC12CC3CC(CC(C3)C1)C2` was -67.8%.
For `CC12CCC(=O)N1C(C(=O)OCC(=O)Nc1cc(S(=O)(=O)N3CCCCC3)ccc1Cl)CS2` (stereo not drawn), the “hERG current change (%, negative = inhibition) at 10uM” value is listed as -48.2%.
The figure for `COc1ccccc1Nc1nc(N)nc(CN2CCN(c3ccccc3)CC2)n1` is -52.9%; for `O=C(Cc1cccc(F)c1F)NC1CCCN(Cc2ccc(Cl)cc2)C1` (stereo not drawn) it is -21.7%.
Consider `Nc1ccc(N2CCOCC2)c(Cl)c1`, for which the “hERG current change (%, negative = inhibition) at 10uM” value was found to be 1.49%.
The figure for `CCCc1nn(C)c2c1C(c1ccncc1)C(C#N)=C(N)O2` (stereo not drawn) is 15.4%; for `Cn1c(-c2ccc(F)cc2)cnc1NCc1cccc([N+](=O)[O-])c1` it is -70.9%.
The value for `CN1CCN(c2nc(-c3ccccc3)ncc2S(=O)(=O)c2ccccc2)CC1` was -63.2%; that for `O=C(CN1CC=C(c2ccccc2)CC1)Nc1c(Cl)cccc1Cl` was 4.21%.
Consider `CCN(CC)c1ccc(CNc2nc3ccccc3n2C(C)C)cc1`, for which the “hERG current change (%, negative = inhibition) at 10uM” value was 1.88%.
The figure for `Cc1nc(COC(=O)c2c(C)nn(-c3ccccc3)c2C)cs1` is -2.05%; for `S=C(NCc1ccccc1)N1CCN(Cc2ccc3c(c2)OCO3)CC1` it is -16.7%; for `O=C(NC1CCN(C(=S)NCc2ccco2)CC1)NC12CC3CC(CC(C3)C1)C2` it is 5.73%.
The figure for `O=C(Nc1ccccc1N1CCN(C(=O)c2ccccc2)CC1)c1ccc2c(c1)OCO2` is -60.7%; for `Cc1ccc(C(=O)Nc2ccc3c4c(cccc24)CC3)cc1[N+](=O)[O-]` it is -1.54%; for `CN1CCN(Cc2ccc(Sc3ccc(Cl)cc3)c([N+](=O)[O-])c2)CC1` it is -80.4%.
The figure for `Brc1ccc(OCCCCCN2CCOCC2)cc1.O=C(O)C(=O)O` is -63.8%; for `COc1ccc(CNC(=O)CCCNS(=O)(=O)c2cccc3nonc23)cc1` it is -1.27%.
Consider `CCOC(=O)/C=C1\SCC(=O)N1CC(=O)NCCOC`, for which the “hERG current change (%, negative = inhibition) at 10uM” value is -10.2%.
The value for `Cc1nn2c(NCCCN(C)C)c3c(nc2c1-c1ccccc1)CCCC3` was -32.2%.
The figure for `CCN(C(=O)C(C)N1C(=O)/C(=C/c2cccs2)SC1=S)C1CCS(=O)(=O)C1` (stereo not drawn) is -27.3%.
The figure for `CC(C)N1CCc2c(sc(NC(=O)c3ccco3)c2C(N)=O)C1.Cl` is -6.82%; for `Cn1cc(CN2CCCC(CO)(Cc3ccccc3)C2)cn1` (stereo not drawn) it is 4.27%; for `CCOC(=O)N1CCN(CCC(=O)c2ccc(Br)cc2)CC1.Cl` it is -64.6%.
For the compound `Cc1cc(C(=O)NNC(=S)Nc2cccc(C(F)(F)F)c2)nn1C`, the “hERG current change (%, negative = inhibition) at 10uM” value was 30.1%.
The value for `Cc1c(C)c2ccc(OCC(=O)N3C[C@H]4C[C@@H](C3)c3cccc(=O)n3C4)c(C)c2oc1=O` was 1.39%.
The figure for `COc1ccc(CCNCc2c(OC)ccc3ccccc23)cc1.O=C(O)C(=O)O` is -44.9%; for `Cc1ccc2nc(-c3cccnc3)c(NC3CCCC3)n2c1` it is -19.7%; for `COc1ccc(CCNC(=O)/C(=C/c2cccnc2)NC(=O)c2ccccc2)cc1OC` it is -3.35%.
On to `Cc1cccc(C)c1OCc1cc(C(=O)N2CCN(c3ccccc3)CC2C)no1` (stereo not drawn), for which the “hERG current change (%, negative = inhibition) at 10uM” value is 7.3%.
The figure for `COc1ccc(-n2c(Cc3cccn3C)nnc2SCC(=O)Nc2ccccc2)cc1` is -19.5%; for `CCC(c1nnnn1Cc1ccco1)N1CCN(C(=O)c2ccco2)CC1.Cl` (stereo not drawn) it is -20.6%; for `O=C(O)/C=C/c1ccc2c(c1)OCCO2` it is -25%.
The figure for `COCCCNc1nnc(Cc2ccccc2)c2ccccc12` is -31.4%.
